Each structure is given as a SMILES string. Inconclusive results are not listed. Active and inactive are the calls of the source. The call rests on the fitted dose curve; in most records, active means well fitted curve in either direction with a large enough effect; inconclusive means small, poorly fitted or top-dose-only effect; inactive means no such curve, though single readings can be large or run the other way.

The target in the assay is Lysosomal alpha-glucosidase (Homo sapiens) (UniProt P10253). In words: Confirmation of Inhibitors and Activators of Purified Human alpha-Glucosidase Using an Alternate Red Fluorescent Susbtrate. Particulars: purified enzyme, red fluorogenic substrate; series mostly up to 63.4 µM. From the text: NIH Chemical Genomics Center [NCGC]
NIH Molecular Libraries Probe Production centers Network [MLPCN]
Assay Submitter (PI): Wei Zheng
Alpha-glucosidase is responsible for hydrolysis of terminal, non-reducing 1,4-linked alpha-D-glucose residues with release of alpha-D-glucose. It is a lysosomal hydrolase that is required for the degradation of a small percentage (1-3%) of cellular glycogen in human. Deficiency of this enzyme results in glycogen-storage disease type II (GSDII), also referred to as Pompe disease, an autosomal recessive disorder. Structurally normal glycogen is accumulated in lysosomes and cytoplasm in affected patients, primarily in muscle tissues. Excessive glycogen storage within lysosomes may interrupt normal functioning of other organelles and leads to cellular injury. In turn, this leads to enlargement and dysfunction of the entire organ involved (eg, cardiomyopathy and muscle weakness).
It has reported that the improper folding and trafficking of alpha-glucosidase resultinged from the genetic mutations may account for a significant number of Pomrope patients. […] We optimized this alpha-glucosidase assay in 1536-well plate format for identifying the novel small molecule inhibitors with the structures other than the sugar analogs in order to develop the new pharmacological chaperones. This assay attempted to confirm hits from the primary screening using an alternate fluor than the primary screen used.
NCGC Assay Protocol Summary:
This is a fluorogenic enzyme assay with resorufin-alpha-D-pyranoside as the substrate and recombinant human alpha-glucosidase as the enzyme preparation. Upon the hydrolysis of this fluorogenic substrate, the resulting product, resorufin, can be excited at 573 nm and emits at 610 nm which can be detected by a standard fluorescence plate reader. Data were normalized to the controls for basal activity (without enzyme) and 100% activity (with enzyme). The AC50 values were determined from concentration-response data modeled with the standard Hill equation.
Assay buffer: 50 mM citric acid (titrated with potassium phosphate to pH 5.0), 0.005% Tween-20, pH 5.0. (pH 5.0 is an optimal condition for this enzyme assay)
1536-well assay protocol for the human alpha-glucosidase:
(1) Add 2 ul/well of enzyme (4 nM final)
(2) Add 23 nL compounds in DMSO solution. The final titration was 0.7 nM to 77 uM.
(3) Add 1 ul of substrate (400 uM final)
(4) Incubate at room temperature for 20 min.
(5) Add 2 ul stop solution (1M NaOH and 1M Glycine mixture, pH 10)
(6) Detect the assay plate in a ViewLux plate reader (PerkinElmer) with Ex=365 nm and Em=440nm.
Keywords: Alpha-glucosidase, Pompe Disease, pharmacological chaperone, chaperone therapy, high throughput screening, alpha-glucosidase inhibitor, MLSMR, MLSCN, NIH Roadmap, qHTS and NCGC
For `COc1ccc(CCn2c(=S)[nH]c(=O)c3nccnc32)cc1OC`, the Potency result was “inactive”. On to `CCCN1CNc2c(c(=O)[nH]c(=S)n2CCc2cc(C)cc(C)c2)C1`, for which the Potency was 3.16 µM (active).

In the case of `CCCN1CNc2c(c(=O)[nH]c(=S)n2CCc2ccccc2C)C1`, the Potency was 8.91 µM (active). With `N#Cc1ccc(N2CCN(S(=O)(=O)c3ccc4c(c3)CC(=O)N4)CC2)cc1` the figure was 3.26 µM [inhibitor] (active); with `CCCCN1C[C@H](O)[C@@H](O)[C@H](O)[C@H]1CO`, “inactive”; with `Cc1nc(N=Nc2cc(S(=O)(=O)O)c3cc([N+](=O)[O-])cc(S(=O)(=O)O)c3c2)c(COP(=O)(O)O)c(C=O)c1O`, “inactive”.

For the compound `O=C1Cc2cc(S(=O)(=O)N3CCN(c4ccc(O)cc4)CC3)ccc2N1`, the Potency was 2.37 µM [inhibitor] (active). As for `CCCN1CNc2c(c(=O)[nH]c(=S)n2CCc2c(C)cccc2C)C1`, the Potency was 3.16 µM (active).

Regarding `CCCN1CNc2c(c(=O)[nH]c(=S)n2CCc2ccc3c(c2)OCCO3)C1`, the Potency is 1.12 µM (active).

Consider `O=S(=O)(c1ccc(Cl)cc1)N1CCN(c2nc(Nc3cc(Cl)ccc3O)nc3ccccc23)CC1`, for which the Potency entry is “inactive”. Take `CCCN1CNc2c(c(=O)[nH]c(=S)n2CCc2c(OC)cccc2OC)C1`: the Potency was 14.1 µM (active). With `CC(=O)c1ccc(N2CCN(S(=O)(=O)c3ccc4c(c3)C(=O)OC4)CC2)cc1` the entry was “inactive”; with `CCCN1CNc2c(c(=O)[nH]c(=S)n2CCc2cc(OC)ccc2OC)C1`, 6.31 µM (active).

Consider `CCCN1CNc2c(c(=O)[nH]c(=S)n2CCc2cccc(OC)c2)C1`, for which the Potency is 2.51 µM (active). Take `CC(=O)c1ccc(N2CCN(S(=O)(=O)c3ccc4c(c3)oc(=O)n4C)CC2)cc1`: the Potency result was “inactive”. Take `CCCN1CNc2c(c(=O)[nH]c(=S)n2CCc2cccs2)C1`: the Potency is 7.94 µM (active). For the compound `CCCN1CNc2c(c(=O)[nH]c(=S)n2CCc2ccc(OC)cc2OC)C1`, the Potency is 2.51 µM (active). As for `CC(=O)c1ccc(N2CCN(S(=O)(=O)c3ccc4[nH]c(=O)oc4c3)CC2)cc1`, the Potency entry was “inactive”. As for `Clc1ncc(C#Cc2ccccc2)c2ncncc12`, the Potency result was “inactive”. As for `CCCN1CNc2c(c(=O)[nH]c(=S)n2CCc2cccc(Cl)c2)C1`, the Potency is 11.2 µM (active). For `O=C1Cc2cc(S(=O)(=O)N3CCN(c4ccc([N+](=O)[O-])cc4)CC3)ccc2N1`, the Potency is 3.26 µM [inhibitor] (active). Turning to `COc1ccc(CCn2c(=S)[nH]c(=O)c3[nH]cnc32)cc1OC`, the Potency result is “inactive”. In the case of `CCCN1CNc2c(c(=O)[nH]c(=S)n2CCc2cc(OC)cc(OC)c2)C1` it was 0.708 µM (active); in that of `CC(=O)c1ccc(N2CCN(S(=O)(=O)c3ccc4c(c3)C(Cl)(Cl)C(=O)N4)CC2)cc1`, 41.1 µM [inhibitor] (active); in that of `COc1ccc(C#Cc2c[nH]c(=O)c3cncnc23)cc1OC`, “inactive”.

In the case of `CC(=O)c1ccc(N2CCN(C(=O)c3ccc4c(c3)CCC(=O)N4)CC2)cc1`, the Potency result is “inactive”. With `O=c1[nH]cc(C#Cc2ccccc2)c2ncncc12`, the Potency result is “inactive”. In the case of `CCCN1CNc2c(c(=O)[nH]c(=S)n2CCc2cccc(C)c2)C1` it was 7.08 µM (active); in that of `COc1cc(NS(C)(=O)=O)ccc1Nc1c2ccccc2nc2ccccc12`, “inactive”. In the case of `CCCN1CNc2c(c(=O)[nH]c(=S)n2CCc2ccsc2)C1` it was 25.1 µM (active); in that of `Cc1ccc(S(=O)(=O)N2CCN(C(=O)N(c3ccccc3)c3ccccc3)CC2)cc1`, “inactive”; in that of `O=C1Cc2cc(S(=O)(=O)N3CCN(c4ccc(CO)cc4)CC3)ccc2N1`, 13 µM [inhibitor] (active).

Consider `CCCN1CNc2c(c(=O)[nH]c(=S)n2CCc2ccc(OCC)c(OCC)c2)C1`, for which the Potency is 1.78 µM (active).

On to `CC(O)[C@@H](O)[C@H]1CNc2nc(N)[nH]c(=O)c2N1` (stereo not given in full), for which the Potency entry is “inactive”. In the case of `CCCN1CNc2c(c(=O)[nH]c(=S)n2CCc2ccc(OC)cc2)C1`, the Potency is 6.31 µM (active).

Regarding `CCCN1CNc2c(c(=O)[nH]c(=S)n2CCC)C1`, the Potency entry is “inactive”. In the case of `OCC1NCC(O)C(O)C1O` (stereo not given) it was “inactive”; in that of `COc1ccc(CCn2c3c(c(=O)[nH]c2=S)CN(c2ccccc2)CN3)cc1OC`, 7.94 µM (active); in that of `CCCN1CNc2c(c(=O)[nH]c(=S)n2CCc2cc(C)ccc2C)C1`, 3.16 µM (active). As to `OCCNc1nc(-c2cccs2)nc2ccccc12`, the Potency entry was “inactive”.

Values taken from PubChem BioAssay AID2110 (National Center for Advancing Translational Sciences (NCATS), 2009).
